Activity calls are given as the source filed them.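 How the source made its calls, unless noted: active means fluorescence slope higher than the sample average by over 3 SD (cut at about -0.22 in these data, passing the limit was not always enough); inactive means the rest.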

The first test deals with Voltage-gated potassium channel subunit beta-2 (Rattus norvegicus) (UniProt P62483). Description: inhibitors of rat Kvbeta2 reductase activity – biochemical, NADPH fluorescence, primary screen (AID 622).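 Further: slope of raw intensity against log time taken from 70 to 1610 s.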 As to conditions: recombinant KvBeta, 4-cyanobenzaldehyde reduction, at 10 µM, stronger effect = higher value.
Sequence of Voltage-gated potassium channel subunit beta-2 (Rattus norvegicus) (P62483 whole entry, looked up): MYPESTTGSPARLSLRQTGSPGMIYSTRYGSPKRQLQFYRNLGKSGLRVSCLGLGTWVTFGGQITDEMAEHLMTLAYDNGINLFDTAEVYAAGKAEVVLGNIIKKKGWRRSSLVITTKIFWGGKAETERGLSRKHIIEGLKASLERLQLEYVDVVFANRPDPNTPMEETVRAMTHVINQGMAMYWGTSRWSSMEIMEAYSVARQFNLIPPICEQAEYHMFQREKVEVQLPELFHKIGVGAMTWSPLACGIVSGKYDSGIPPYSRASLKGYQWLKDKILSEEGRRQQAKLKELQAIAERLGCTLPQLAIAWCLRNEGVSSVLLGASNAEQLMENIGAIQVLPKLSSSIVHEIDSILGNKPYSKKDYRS
In the case of `COCCCNc1nc(-c2ccncc2)nc2ccccc12`, the fluorescence slope is -0.514 (inactive).
As to `CCOC(=O)c1cc2c(=O)n3ccccc3nc2n(Cc2ccccc2Cl)c1=N`, the fluorescence slope is -0.39 (inactive).
`COc1ccc(N/C=C(\C#N)c2nc3ccccc3n2C)c(OC)c1`: the fluorescence slope was -0.426 (inactive).
On to `Cc1c(C)c2cc(Cl)c(O)c(CN3CCN(C)CC3)c2oc1=O`, for which the fluorescence slope is -0.121 (inactive).
Take `Cc1cc(N2C(=O)C(=O)/C(=C(/O)c3ccccc3)C2c2cccc(Br)c2)no1` (stereo not given): the fluorescence slope was -0.473 (inactive).
For `CC1=CC(c2ccccc2)n2nc(N3C(=O)C4CC=CCC4C3=O)nc2N1` (stereo not given), the fluorescence slope is -0.41 (inactive).
As for `O=c1[nH]c(-c2ccccn2)nc2ccccc12`, the fluorescence slope is -0.555 (inactive).
The same measure, in the same setting: next, `COc1ccccc1N(Cc1cc2cccc(C)c2[nH]c1=O)C(=O)C(C)C`: -0.449 (inactive); `COc1ccc(NCc2cc3ccccc3[nH]c2=O)cc1`: -0.408 (inactive); `CN1CCN(Cc2c(O)ccc3c(-c4ccccc4)cc(=O)oc23)CC1`: -0.269 (inactive).
In the case of `COc1ccc(/C(O)=C2/C(=O)C(=O)N(CCN3CCOCC3)C2c2ccccn2)cc1OC` (stereo not given), the fluorescence slope is -0.419 (inactive).
Same read-out and setting: in the case of `CC12CCC(C(=O)N(CCC#N)CCC#N)(CC1=O)C2(C)C` (stereo not given) it was -0.505 (inactive).
In the case of `Cc1cccc(C)c1N1C(=O)C2ON(c3ccccc3)C(c3ccncc3)C2C1=O` (stereo not given), the fluorescence slope was -0.442 (inactive).
On to `CCCc1cc(=O)oc2c(CN3CCN(C)CC3)c(O)c(Cl)cc12`, for which the fluorescence slope is -0.229 (inactive).
As to `COCCN(CCOC)C(=O)C12CCC(C)(C(=O)C1)C2(C)C` (stereo not given), the fluorescence slope was -0.458 (inactive).
For the molecule `c1ccc(-c2nc(NCC3CCCO3)c3ccccc3n2)nc1` (stereo not given), the fluorescence slope was -0.436 (inactive).
Turning to `COC(=O)C1=C(C)N=C2SC(C)C(=O)N2C1c1cccs1` (stereo not given), the fluorescence slope was -0.426 (inactive).
The same measure, in the same setting: next, `COC(=O)C1=C(C)N=C2SC(C)C(=O)N2C1/C=C/c1ccccc1OC` (stereo not given): -0.423 (inactive); `CCOc1ccc(/C(O)=C2/C(=O)C(=O)N(c3nc(C)c(C)s3)C2c2ccco2)cc1` (stereo not given): -0.39 (inactive); `CCN(CC)CCCN1C(=O)C(=O)/C(=C(/O)c2ccc(Cl)cc2)C1c1ccccn1` (stereo not given): -0.442 (inactive).
In the case of `CCc1cc(=O)oc2c(CN3CCCC3)c(O)c(Cl)cc12`, the fluorescence slope is -0.247 (inactive).
In the case of `COc1cccc(-c2nc(NC(C)C)c3ccccc3n2)c1O`, the fluorescence slope was -0.436 (inactive).
Consider `CCOc1ccc(C2C(C(=O)c3ccc(C)o3)=C(O)C(=O)N2CCN2CCOCC2)cc1OC` (stereo not given), for which the fluorescence slope was -0.458 (inactive).
On the same count and under the same terms, next, `Oc1ccccc1-c1nc(NCc2ccco2)c2ccccc2n1`: -0.396 (inactive); `COc1ccccc1-c1cc(-c2cc(Cl)ccc2O)n[nH]1`: -0.453 (inactive).
`N#Cc1nc(-c2ccccc2Cl)oc1N1CCCCC1`: the fluorescence slope was -0.535 (inactive).
`CC(C)Cn1nc(NC(=O)C(C)(C)C)c2cc3ccccc3nc21`: the fluorescence slope is -0.371 (inactive).
Same read-out and setting: in the case of `CCO/C(C)=N/n1c2nc3ccccc3nc2c2c(=O)n(CC(C)C)c(C)nc21` it was -0.438 (inactive).
In the case of `O=C(NCCCn1ccnc1)C(Cc1ccccc1)N1C(=O)c2ccccc2C1=O` (stereo not given), the fluorescence slope is -0.46 (inactive).
Regarding `O=C(O)CCCCCN1C(=O)CCC1=O`, the fluorescence slope was -0.456 (inactive).
As to `CCCSc1nc(C)c(CC(=O)O)c(=O)[nH]1`, the fluorescence slope was -0.45 (inactive).
`COc1cccc(-c2nc(NCCN3CCOCC3)c3ccccc3n2)c1O`: the fluorescence slope is -0.395 (inactive).
With `CC1CCCCN1C(=O)C12CCC(C)(/C(=N/O)C1)C2(C)C` (stereo not given), the fluorescence slope is -0.407 (inactive).
For `Oc1ccccc1-c1nc(NCCN2CCOCC2)c2ccccc2n1`, the fluorescence slope is -0.423 (inactive).
As for `CCC1CCCCN1c1nc(-c2cccc(OC)c2O)nc2ccccc12` (stereo not given), the fluorescence slope was -0.454 (inactive).
For the molecule `COc1ccc(C2C=C(c3ccc(Cl)cc3)Nc3nc(NC(C)=O)nn32)cc1` (stereo not given), the fluorescence slope was -0.144 (inactive).
On the same count and under the same terms, in the case of `Oc1ccc(Br)cc1-c1cc(-c2ccccc2F)[nH]n1` it was -0.479 (inactive).
Consider `C=CCNc1nc(-c2cccc(OC)c2O)nc2ccccc12`, for which the fluorescence slope was -0.415 (inactive).
On the same count and under the same terms, in the case of `COc1cccc(/C(O)=C2/C(=O)C(=O)N(CCN(C)C)C2c2ccc(Br)cc2)c1` (stereo not given) it was -0.456 (inactive); in that of `CC1(C)CC(=O)C2=C(C1)Oc1nc3ccccc3cc1C2C(C#N)C#N` (stereo not given), -0.414 (inactive).

A further test shares this target. Description: enhancers of rat Kvbeta2 NADPH turnover – biochemical, NADPH fluorescence, primary screen (AID 623;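 active means NADPH fluorescence slope more negative than the mean of all samples by about 3 SD, 99.7% confidence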;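 further: fluorescence intensity change per second fitted from 20 to 320 s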). As to conditions: Recombinant KvBeta, NADPH fluorescence decrease slope, 10 min; at 10 µM; stronger effect = lower value.
As to `COCCCNc1nc(-c2ccncc2)nc2ccccc12`, the NADPH fluorescence slope is -8.3e-05 (inactive).
On to `CCOC(=O)c1cc2c(=O)n3ccccc3nc2n(Cc2ccccc2Cl)c1=N`, for which the NADPH fluorescence slope was -0.000121 (inactive).
On to `COc1ccc(N/C=C(\C#N)c2nc3ccccc3n2C)c(OC)c1`, for which the NADPH fluorescence slope was -0.000158 (inactive).
Turning to `Cc1c(C)c2cc(Cl)c(O)c(CN3CCN(C)CC3)c2oc1=O`, the NADPH fluorescence slope is 3.5e-05 (inactive).
`Cc1cc(N2C(=O)C(=O)/C(=C(/O)c3ccccc3)C2c2cccc(Br)c2)no1` (stereo not given): the NADPH fluorescence slope was -3.5e-05 (inactive).
As for `CC1=CC(c2ccccc2)n2nc(N3C(=O)C4CC=CCC4C3=O)nc2N1` (stereo not given), the NADPH fluorescence slope was -0.000143 (inactive).
Take `O=c1[nH]c(-c2ccccn2)nc2ccccc12`: the NADPH fluorescence slope was -4.4e-05 (inactive).
`COc1ccccc1N(Cc1cc2cccc(C)c2[nH]c1=O)C(=O)C(C)C`: the NADPH fluorescence slope is -0.000154 (inactive).
Turning to `COc1ccc(NCc2cc3ccccc3[nH]c2=O)cc1`, the NADPH fluorescence slope is -3.2e-05 (inactive).
With `CN1CCN(Cc2c(O)ccc3c(-c4ccccc4)cc(=O)oc23)CC1`, the NADPH fluorescence slope is -2.1e-05 (inactive).
For `COc1ccc(/C(O)=C2/C(=O)C(=O)N(CCN3CCOCC3)C2c2ccccn2)cc1OC` (stereo not given), the NADPH fluorescence slope was -9.3e-05 (inactive).
For the molecule `CC12CCC(C(=O)N(CCC#N)CCC#N)(CC1=O)C2(C)C` (stereo not given), the NADPH fluorescence slope is -9.3e-05 (inactive).
The same measure, in the same setting: in the case of `Cc1cccc(C)c1N1C(=O)C2ON(c3ccccc3)C(c3ccncc3)C2C1=O` (stereo not given) it was -0.000159 (inactive); in that of `CCCc1cc(=O)oc2c(CN3CCN(C)CC3)c(O)c(Cl)cc12`, -1.7e-05 (inactive); in that of `COCCN(CCOC)C(=O)C12CCC(C)(C(=O)C1)C2(C)C` (stereo not given), -5.9e-05 (inactive).
`c1ccc(-c2nc(NCC3CCCO3)c3ccccc3n2)nc1` (stereo not given): the NADPH fluorescence slope is -0.000131 (inactive).
For `COC(=O)C1=C(C)N=C2SC(C)C(=O)N2C1c1cccs1` (stereo not given), the NADPH fluorescence slope was -0.000101 (inactive).
On to `COC(=O)C1=C(C)N=C2SC(C)C(=O)N2C1/C=C/c1ccccc1OC` (stereo not given), for which the NADPH fluorescence slope is -0.00012 (inactive).
Take `CCOc1ccc(/C(O)=C2/C(=O)C(=O)N(c3nc(C)c(C)s3)C2c2ccco2)cc1` (stereo not given): the NADPH fluorescence slope was -5.6e-05 (inactive).
As to `CCN(CC)CCCN1C(=O)C(=O)/C(=C(/O)c2ccc(Cl)cc2)C1c1ccccn1` (stereo not given), the NADPH fluorescence slope is -0.000153 (inactive).
For the molecule `CCc1cc(=O)oc2c(CN3CCCC3)c(O)c(Cl)cc12`, the NADPH fluorescence slope is -3.3e-05 (inactive).
For `COc1cccc(-c2nc(NC(C)C)c3ccccc3n2)c1O`, the NADPH fluorescence slope was -0.000146 (inactive).
As for `CCOc1ccc(C2C(C(=O)c3ccc(C)o3)=C(O)C(=O)N2CCN2CCOCC2)cc1OC` (stereo not given), the NADPH fluorescence slope was -2.1e-05 (inactive).
Still for that read-out and setting: next, `Oc1ccccc1-c1nc(NCc2ccco2)c2ccccc2n1`: -0.000126 (inactive); `COc1ccccc1-c1cc(-c2cc(Cl)ccc2O)n[nH]1`: -1.7e-05 (inactive).
With `N#Cc1nc(-c2ccccc2Cl)oc1N1CCCCC1`, the NADPH fluorescence slope was -6.6e-05 (inactive).
Take `CC(C)Cn1nc(NC(=O)C(C)(C)C)c2cc3ccccc3nc21`: the NADPH fluorescence slope was -0.000242 (inactive).
Turning to `CCO/C(C)=N/n1c2nc3ccccc3nc2c2c(=O)n(CC(C)C)c(C)nc21`, the NADPH fluorescence slope is -6e-05 (inactive).
Turning to `O=C(NCCCn1ccnc1)C(Cc1ccccc1)N1C(=O)c2ccccc2C1=O` (stereo not given), the NADPH fluorescence slope was -0.000126 (inactive).
The same measure, in the same setting: next, `O=C(O)CCCCCN1C(=O)CCC1=O`: -0.000125 (inactive); `CCCSc1nc(C)c(CC(=O)O)c(=O)[nH]1`: -0.00012 (inactive).
Take `COc1cccc(-c2nc(NCCN3CCOCC3)c3ccccc3n2)c1O`: the NADPH fluorescence slope is -0.00024 (inactive).
Take `CC1CCCCN1C(=O)C12CCC(C)(/C(=N/O)C1)C2(C)C` (stereo not given): the NADPH fluorescence slope was -0.000148 (inactive).
On the same count and under the same terms, next, `Oc1ccccc1-c1nc(NCCN2CCOCC2)c2ccccc2n1`: -3.4e-05 (inactive); `CCC1CCCCN1c1nc(-c2cccc(OC)c2O)nc2ccccc12` (stereo not given): -0.000132 (inactive).
Turning to `COc1ccc(C2C=C(c3ccc(Cl)cc3)Nc3nc(NC(C)=O)nn32)cc1` (stereo not given), the NADPH fluorescence slope was 4.9e-05 (inactive).
As to `Oc1ccc(Br)cc1-c1cc(-c2ccccc2F)[nH]n1`, the NADPH fluorescence slope is -9.7e-05 (inactive).
Consider `C=CCNc1nc(-c2cccc(OC)c2O)nc2ccccc12`, for which the NADPH fluorescence slope is -0.000104 (inactive).
As to `COc1cccc(/C(O)=C2/C(=O)C(=O)N(CCN(C)C)C2c2ccc(Br)cc2)c1` (stereo not given), the NADPH fluorescence slope was 7.9e-06 (inactive).
`CC1(C)CC(=O)C2=C(C1)Oc1nc3ccccc3cc1C2C(C#N)C#N` (stereo not given): the NADPH fluorescence slope was -0.000128 (inactive).

Source of the values: PubChem BioAssay.
